{"source": "PubChem BioAssay AID1159580", "about": "(chemical genetic matrix, 2015)", "test": "chemical genetic growth profiling, strain panel (AID 1159580);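 note: tested at 20 µM; growth read once vehicle control cultures reached saturation at 30 °C; 1 = growth at the plate median or of vehicle wells; lower values mean less growth of the strain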", "details": "growth OD", "note": "Where “and” joins values, the source holds several entries; their conditions need not be identical. Identical values can stand only once. The whole screen tested about 5,500 compounds, of which about 2,000 (36%) were called active. Inconclusive results (about 18%) are left out. Some of the results follow. Values without a mark were called inactive. Cut-off read from the data, not from the text of the source: active = normalized growth mostly below about 0.91 (no sharp cut-off); inconclusive = no clear call, values can overlap the other calls; inactive = mostly above about 0.92."}
{"smiles": "O=C(O)CCCc1ccc(N(CCCl)CCCl)cc1", "values": [{"measurement": "normalized growth", "setting": "S. cerevisiae deletion strains, locus YKL009W, strain mrt4, active compounds read low", "value": 0.92}, {"measurement": "normalized growth", "setting": "S. cerevisiae deletion strains, locus YKL068W, active compounds read low", "value": 0.973}, {"measurement": "normalized growth", "setting": "S. cerevisiae deletion strains, locus YKL085W, strain MDH1 (second series), active compounds read low", "value": 0.942}, {"measurement": "normalized growth", "setting": "S. cerevisiae deletion strains, locus YKL085W, strain MDH1, active compounds read low", "value": 0.942}, {"measurement": "normalized growth", "setting": "S. cerevisiae deletion strains, locus YKL160W, strain elf1, active compounds read low", "value": 0.927}, {"measurement": "normalized growth", "setting": "S. cerevisiae deletion strains, locus YKR001C, strain vps1, active compounds read low", "value": 0.985}, {"measurement": "normalized growth", "setting": "S. cerevisiae deletion strains, locus YKR026C, strain gcn3, active compounds read low", "value": 0.971}, {"measurement": "normalized growth", "setting": "S. cerevisiae deletion strains, locus YKR091W, strain srl3, active compounds read low", "value": 0.962}, {"measurement": "normalized growth", "setting": "S. cerevisiae deletion strains, locus YLL001W, strain dnm1, active compounds read low", "value": 1.01}, {"measurement": "normalized growth", "setting": "S. cerevisiae deletion strains, locus YLL026W, active compounds read low", "value": 0.984}, {"measurement": "normalized growth", "setting": "S. cerevisiae deletion strains, locus YLL041C, strain sdh2, active compounds read low", "value": 0.963}, {"measurement": "normalized growth", "setting": "S. cerevisiae deletion strains, locus YLR027C, strain aat2, active compounds read low", "value": 0.949}, {"measurement": "normalized growth", "setting": "S. cerevisiae deletion strains, locus YLR039C, strain RIC1, active compounds read low", "value": 0.974}, {"measurement": "normalized growth", "setting": "S. cerevisiae deletion strains, locus YLR058C, strain SHM2, active compounds read low", "value": 0.977}, {"measurement": "normalized growth", "setting": "S. cerevisiae deletion strains, locus YLR102C, strain apc9, active compounds read low", "value": 0.987}, {"measurement": "normalized growth", "setting": "S. cerevisiae deletion strains, locus YLR113W, strain HOG1, active compounds read low", "value": "0.838 (active)"}, {"measurement": "normalized growth", "setting": "S. cerevisiae deletion strains, locus YLR221C, strain rsa3, active compounds read low", "value": 1.03}, {"measurement": "normalized growth", "setting": "S. cerevisiae deletion strains, locus YLR258W, strain gsy2, active compounds read low", "value": 0.96}, {"measurement": "normalized growth", "setting": "S. cerevisiae deletion strains, locus YLR262C, strain YPT6 (second series), active compounds read low", "value": 0.987}, {"measurement": "normalized growth", "setting": "S. cerevisiae deletion strains, locus YLR262C, strain YPT6, active compounds read low", "value": 0.915}, {"measurement": "normalized growth", "setting": "S. cerevisiae deletion strains, locus YLR268W, strain sec22, active compounds read low", "value": 0.981}, {"measurement": "normalized growth", "setting": "S. cerevisiae deletion strains, locus YLR320W, strain mms22, active compounds read low", "value": 0.993}, {"measurement": "normalized growth", "setting": "S. cerevisiae deletion strains, locus YLR330W, strain CHS5, active compounds read low", "value": 0.985}, {"measurement": "normalized growth", "setting": "S. cerevisiae deletion strains, locus YLR342W, strain FKS1 (second series), active compounds read low", "value": 0.96}, {"measurement": "normalized growth", "setting": "S. cerevisiae deletion strains, locus YLR342W, strain FKS1, active compounds read low", "value": 0.99}, {"measurement": "normalized growth", "setting": "S. cerevisiae deletion strains, locus YLR357W, strain rsc2, active compounds read low", "value": 0.948}, {"measurement": "normalized growth", "setting": "S. cerevisiae deletion strains, locus YLR370C, strain arc18, active compounds read low", "value": 0.959}, {"measurement": "normalized growth", "setting": "S. cerevisiae deletion strains, locus YLR371W, strain rom2, active compounds read low", "value": 0.992}, {"measurement": "normalized growth", "setting": "S. cerevisiae deletion strains, locus YLR384C, strain iki3, active compounds read low", "value": 0.979}, {"measurement": "normalized growth", "setting": "S. cerevisiae deletion strains, locus YLR418C, strain cdc73, active compounds read low", "value": 1.03}, {"measurement": "normalized growth", "setting": "S. cerevisiae deletion strains, locus YML016C, strain PPZ1, active compounds read low", "value": 0.984}, {"measurement": "normalized growth", "setting": "S. cerevisiae deletion strains, locus YML032C, strain rad52, active compounds read low", "value": 0.944}, {"measurement": "normalized growth", "setting": "S. cerevisiae deletion strains, locus YML120C, strain ndi1, active compounds read low", "value": 0.987}, {"measurement": "normalized growth", "setting": "S. cerevisiae deletion strains, locus YML124C, strain tub3, active compounds read low", "value": 0.989}, {"measurement": "normalized growth", "setting": "S. cerevisiae deletion strains, locus YMR058W, strain fet3, active compounds read low", "value": 0.979}, {"measurement": "normalized growth", "setting": "S. cerevisiae deletion strains, locus YMR078C, strain ctf18, active compounds read low", "value": 0.972}, {"measurement": "normalized growth", "setting": "S. cerevisiae deletion strains, locus YMR125W, strain sto1, active compounds read low", "value": 0.945}, {"measurement": "normalized growth", "setting": "S. cerevisiae deletion strains, locus YMR129W, active compounds read low", "value": 0.969}, {"measurement": "normalized growth", "setting": "S. cerevisiae deletion strains, locus YMR205C, strain PFK2, active compounds read low", "value": 0.992}, {"measurement": "normalized growth", "setting": "S. cerevisiae deletion strains, locus YMR223W, strain ubp8, active compounds read low", "value": 1.01}, {"measurement": "normalized growth", "setting": "S. cerevisiae deletion strains, locus YMR231W, strain pep5, active compounds read low", "value": 0.981}, {"measurement": "normalized growth", "setting": "S. cerevisiae deletion strains, locus YMR307W, strain GAS1, active compounds read low", "value": "0.922 and 0.985"}, {"measurement": "normalized growth", "setting": "S. cerevisiae deletion strains, locus YNL067W, strain RPL9B, active compounds read low", "value": 1.02}, {"measurement": "normalized growth", "setting": "S. cerevisiae deletion strains, locus YNL071W, strain lat1, active compounds read low", "value": 0.964}, {"measurement": "normalized growth", "setting": "S. cerevisiae deletion strains, locus YNL153C, strain GIM3, active compounds read low", "value": 1.01}, {"measurement": "normalized growth", "setting": "S. cerevisiae deletion strains, locus YNL175C, strain NOP13, active compounds read low", "value": 1.04}, {"measurement": "normalized growth", "setting": "S. cerevisiae deletion strains, locus YNL183C, strain NPR1, active compounds read low", "value": 0.908}, {"measurement": "normalized growth", "setting": "S. cerevisiae deletion strains, locus YNL197C, strain WHI3, active compounds read low", "value": 0.989}, {"measurement": "normalized growth", "setting": "S. cerevisiae deletion strains, locus YNL209W, strain ssb2, active compounds read low", "value": 0.976}, {"measurement": "normalized growth", "setting": "S. cerevisiae deletion strains, locus YNL224C, strain SQS1, active compounds read low", "value": 1}, {"measurement": "normalized growth", "setting": "S. cerevisiae deletion strains, locus YNL233W, strain BNI4, active compounds read low", "value": 1.03}, {"measurement": "normalized growth", "setting": "S. cerevisiae deletion strains, locus YNL248C, strain rpa49, active compounds read low", "value": "0.882 (active)"}, {"measurement": "normalized growth", "setting": "S. cerevisiae deletion strains, locus YNL250W, strain rad50, active compounds read low", "value": "0.819 (active)"}, {"measurement": "normalized growth", "setting": "S. cerevisiae deletion strains, locus YNL271C, strain bni1, active compounds read low", "value": 0.967}, {"measurement": "normalized growth", "setting": "S. cerevisiae deletion strains, locus YNL298W, strain CLA4, active compounds read low", "value": "0.896 (active)"}, {"measurement": "normalized growth", "setting": "S. cerevisiae deletion strains, locus YNL307C, strain MCK1, active compounds read low", "value": 0.983}, {"measurement": "normalized growth", "setting": "S. cerevisiae deletion strains, locus YNL322C, strain KRE1 (second series), active compounds read low", "value": 0.943}, {"measurement": "normalized growth", "setting": "S. cerevisiae deletion strains, locus YNR049C, strain mso1, active compounds read low", "value": 0.959}, {"measurement": "normalized growth", "setting": "S. cerevisiae deletion strains, locus YNR052C, strain pop2, active compounds read low", "value": 0.985}, {"measurement": "normalized growth", "setting": "S. cerevisiae deletion strains, locus YOL006C, strain TOP1, active compounds read low", "value": 1.11}, {"measurement": "normalized growth", "setting": "S. cerevisiae deletion strains, locus YOL012C, strain htz1", "value": 1.27}, {"measurement": "normalized growth", "setting": "S. cerevisiae deletion strains, locus YOL147C, strain pex11, active compounds read low", "value": 0.99}, {"measurement": "normalized growth", "setting": "S. cerevisiae deletion strains, locus YOR001W, strain rrp6, active compounds read low", "value": 1.03}, {"measurement": "normalized growth", "setting": "S. cerevisiae deletion strains, locus YOR061W, strain CKA2, active compounds read low", "value": 0.969}, {"measurement": "normalized growth", "setting": "S. cerevisiae deletion strains, locus YOR069W, strain VPS5, active compounds read low", "value": 0.975}, {"measurement": "normalized growth", "setting": "S. cerevisiae deletion strains, locus YOR070C, strain gyp1, active compounds read low", "value": 0.984}, {"measurement": "normalized growth", "setting": "S. cerevisiae deletion strains, locus YOR080W, strain dia2, active compounds read low", "value": 0.963}, {"measurement": "normalized growth", "setting": "S. cerevisiae deletion strains, locus YOR083W, strain WHI5 (second series), active compounds read low", "value": 0.99}, {"measurement": "normalized growth", "setting": "S. cerevisiae deletion strains, locus YOR083W, strain WHI5, active compounds read low", "value": 0.94}, {"measurement": "normalized growth", "setting": "S. cerevisiae deletion strains, locus YOR106W, strain vam3, active compounds read low", "value": 0.918}, {"measurement": "normalized growth", "setting": "S. cerevisiae deletion strains, locus YOR136W, strain idh2, active compounds read low", "value": 0.987}, {"measurement": "normalized growth", "setting": "S. cerevisiae deletion strains, locus YOR144C, strain elg1, active compounds read low", "value": 0.987}, {"measurement": "normalized growth", "setting": "S. cerevisiae deletion strains, locus YOR184W, strain ser1, active compounds read low", "value": 0.976}, {"measurement": "normalized growth", "setting": "S. cerevisiae deletion strains, locus YOR231W, strain MKK1, active compounds read low", "value": "0.84 (active)"}, {"measurement": "normalized growth", "setting": "S. cerevisiae deletion strains, locus YOR265W, strain rbl2, active compounds read low", "value": 0.969}, {"measurement": "normalized growth", "setting": "S. cerevisiae deletion strains, locus YOR270C, strain vph1, active compounds read low", "value": 0.986}, {"measurement": "normalized growth", "setting": "S. cerevisiae deletion strains, locus YOR290C, strain snf2, active compounds read low", "value": 0.935}, {"measurement": "normalized growth", "setting": "S. cerevisiae deletion strains, locus YOR316C, strain cot1, active compounds read low", "value": 0.976}, {"measurement": "normalized growth", "setting": "S. cerevisiae deletion strains, locus YPL051W, strain arl3, active compounds read low", "value": 0.997}, {"measurement": "normalized growth", "setting": "S. cerevisiae deletion strains, locus YPL055C, strain LGE1, active compounds read low", "value": 0.992}, {"measurement": "normalized growth", "setting": "S. cerevisiae deletion strains, locus YPL078C, strain atp4, active compounds read low", "value": 0.952}, {"measurement": "normalized growth", "setting": "S. cerevisiae deletion strains, locus YPL106C, strain sse1, active compounds read low", "value": 0.899}, {"measurement": "normalized growth", "setting": "S. cerevisiae deletion strains, locus YPL240C, strain hsp82, active compounds read low", "value": 0.988}, {"measurement": "normalized growth", "setting": "S. cerevisiae deletion strains, locus YPL241C, strain CIN2, active compounds read low", "value": 0.997}, {"measurement": "normalized growth", "setting": "S. cerevisiae deletion strains, locus YPL256C, strain CLN2, active compounds read low", "value": 0.857}, {"measurement": "normalized growth", "setting": "S. cerevisiae deletion strains, locus YPR119W, strain clb2, active compounds read low", "value": 0.985}, {"measurement": "normalized growth", "setting": "S. cerevisiae deletion strains, locus YPR141C, strain kar3, active compounds read low", "value": 0.99}, {"measurement": "normalized growth", "setting": "S. cerevisiae deletion strains, locus YPR163C, strain tif3, active compounds read low", "value": 0.984}, {"measurement": "normalized growth", "setting": "S. cerevisiae deletion strains, locus YPR167C, strain met16, active compounds read low", "value": 0.994}, {"measurement": "normalized growth", "setting": "S. cerevisiae deletion strains, strain wtn01, active compounds read low", "value": 0.993}, {"measurement": "normalized growth", "setting": "S. cerevisiae strains, strain wild type, active compounds read low", "value": 0.984}]}
